{
  "source": "PubChem BioAssay AID720706",
  "about": "(Broad Institute, 2013)",
  "note": "In all, about 350,000 compounds went through this assay and about 5,500 (1.6%) were called active.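 Rule for the calls: active = significant combined selectivity score with lowered wild-type GFP, culture density cut under 30%, mutant RFP and density less affected; inactive = any of these conditions unmet.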 Only a selection was taken, and actives are over-represented in it overall.",
  "data": [
    {"experiment": "GFP drop in mixed WT/humanized-ribosome E. coli culture – GFP/RFP fluorescence, OD600, single point, bacterial rRNA inhibitor project, primary screen (AID 720706)", "conditions": "E. coli WT GFP vs humanized-ribosome RFP mutants, 24 h; GFP signal change (wild-type ribosome): stronger effect = lower value, DMSO median 0, no signal -100; OD600 change: measured here: OD600 growth, DMSO median 0, no signal -100; RFP signal change: measured here: RFP humanized mutant strains, DMSO median 0, no signal -100, concentration not given here", "units": {"OD600 change": "%", "RFP signal change": "%"}, "values": [
      {"smiles": "CN(C)C(=O)c1cccc(-c2ccc([C@H]3[C@H](CO)N4C(=O)CN(C(=O)Cc5ccccc5)C[C@@H]34)cc2)c1", "GFP signal change (wild-type ribosome)": "6.84% (inactive)", "OD600 change": 11.5, "RFP signal change": 5.77},
      {"smiles": "Clc1ccc(C[n+]2cc(-c3ccccc3)n3c2CCC3)cc1", "GFP signal change (wild-type ribosome)": "2.79% (inactive)", "OD600 change": -1.72, "RFP signal change": -0.921},
      {"smiles": "CCCNC(=O)N1CC(=O)N2[C@@H](CO)[C@H](c3ccc(-c4ccc(C)cc4)cc3)[C@@H]2C1", "GFP signal change (wild-type ribosome)": "2.33% (inactive)", "OD600 change": 1.16, "RFP signal change": -7.67},
      {"smiles": "CCCNC(=O)c1cc2c(c(-c3cccc(-c4ccc(F)cc4)c3)n1)[C@@H](CCO)N([S@](=O)C(C)(C)C)C2", "GFP signal change (wild-type ribosome)": "-7.84% (inactive)", "OD600 change": -6.59, "RFP signal change": 26.4},
      {"smiles": "O=C(O)c1ccccc1-c1ccccc1C(=O)NCCc1ccccc1", "GFP signal change (wild-type ribosome)": "7.6% (inactive)", "OD600 change": 2.74, "RFP signal change": 2.49},
      {"smiles": "N#Cc1ccc(-c2ccc(C3[C@@H]4CN(S(=O)(=O)c5cccc(Cl)c5)C[C@H]3N4)cc2)cc1", "note": "(stereo partly specified)", "GFP signal change (wild-type ribosome)": "-35.6% (inactive)", "OD600 change": -51, "RFP signal change": -3.29},
      {"smiles": "CC(C)NC(=O)N1[C@H](C(=O)N2CCc3ccccc3C2)[C@@H](CO)[C@@H]2Cn3c(cccc3=O)[C@@H]21", "GFP signal change (wild-type ribosome)": "-0.919% (inactive)", "OD600 change": -4.45, "RFP signal change": -2.12},
      {"smiles": "CCCCCn1nnnc1-c1nc2cc3ccccc3cc2[nH]c1=O", "GFP signal change (wild-type ribosome)": "-19.2% (active)", "OD600 change": -5.54, "RFP signal change": 8.22},
      {"smiles": "CC(O)c1ccc(OCCN(C)c2ccccn2)cc1", "note": "(stereo unspecified)", "GFP signal change (wild-type ribosome)": "7.56% (inactive)", "OD600 change": 9.08, "RFP signal change": -0.281},
      {"smiles": "Fc1cccc(Cl)c1CSc1ccc(-c2ccco2)nn1", "GFP signal change (wild-type ribosome)": "-21.1% (active)", "OD600 change": -7.59, "RFP signal change": 0.773},
      {"smiles": "CCOc1ccc(NC(=O)CC2C(=O)N(c3ccccc3)C(=O)N2CCOC)cc1", "note": "(stereo unspecified)", "GFP signal change (wild-type ribosome)": "-0.19% (inactive)", "OD600 change": 4.93, "RFP signal change": -3.42},
      {"smiles": "O=C(NCc1ccc2c(c1)OCO2)c1c(O)nc2sccn2c1=O", "GFP signal change (wild-type ribosome)": "9.79% (inactive)", "OD600 change": 1.77, "RFP signal change": 0.304},
      {"smiles": "CNC[C@@H]1Oc2ccc(NC(C)=O)cc2CC(=O)N(C)C[C@@H]1C", "GFP signal change (wild-type ribosome)": "-0.631% (inactive)", "OD600 change": 1.55, "RFP signal change": 0.729},
      {"smiles": "Cc1cccc(NC(=O)c2nc(S(=O)(=O)Cc3ccccc3)ncc2Cl)c1", "GFP signal change (wild-type ribosome)": "-14.7% (active)", "OD600 change": 11, "RFP signal change": -6.12},
      {"smiles": "CCOc1ccc(C(C)=O)cc1COC(=O)c1cnc(Cl)c(Cl)c1", "GFP signal change (wild-type ribosome)": "4.75% (inactive)", "OD600 change": 3.34, "RFP signal change": -2.34},
      {"smiles": "OCCN(Cc1ccccc1)Cc1ccc(Cl)cc1", "GFP signal change (wild-type ribosome)": "-23% (active)", "OD600 change": -9.66, "RFP signal change": 0.44},
      {"smiles": "O=C(NCCc1c[nH]c2ccccc12)c1cc2ccccc2oc1=O", "GFP signal change (wild-type ribosome)": "-5% (inactive)", "OD600 change": 0.635, "RFP signal change": -0.892},
      {"smiles": "COCC#Cc1ccc([C@@H]2[C@@H](CO)N3C(=O)CN(C(=O)Nc4cc(F)ccc4F)C[C@@H]23)cc1", "GFP signal change (wild-type ribosome)": "-10.5% (inactive)", "OD600 change": -5.07, "RFP signal change": 3.1},
      {"smiles": "COc1ccc(C(=O)C2CCCN(Cc3ccc4nonc4c3)C2)c(C)c1", "note": "(stereo unspecified)", "GFP signal change (wild-type ribosome)": "-32.5% (active)", "OD600 change": -18.1, "RFP signal change": -4.26},
      {"smiles": "CN1c2ccc(Br)cc2[C@@H]2[C@@H](CCN2C(=O)C2CCCC2)[C@H]1CO", "GFP signal change (wild-type ribosome)": "-37% (inactive)", "OD600 change": -68.3, "RFP signal change": 0.745},
      {"smiles": "CS(=O)(=O)Nc1ccc2c(c1)[C@@H]1C[C@H](CC(=O)NCc3ccccn3)O[C@@H](CO)[C@@H]1O2", "GFP signal change (wild-type ribosome)": "2.36% (inactive)", "OD600 change": -0.375, "RFP signal change": 1.41},
      {"smiles": "CC12CCC(=O)C=C1CCC1C2C(O)CC2(C)C1CCC2(O)C(O)CO", "note": "(stereo unspecified)", "GFP signal change (wild-type ribosome)": "8.19% (inactive)", "OD600 change": 4.56, "RFP signal change": 4.01},
      {"smiles": "O=C(OCC(=O)c1c[nH]c2ccccc12)c1cccc(O)c1", "GFP signal change (wild-type ribosome)": "-42.8% (inactive)", "OD600 change": -45.1, "RFP signal change": -14.1},
      {"smiles": "COc1ccc(/C(C)=N/NC(=O)CCC(=O)Nc2ccc(Cl)cc2Cl)c(OC)c1", "GFP signal change (wild-type ribosome)": "-6.41% (inactive)", "OD600 change": -4.28, "RFP signal change": 3.43},
      {"smiles": "COc1ccccc1N1CCN(C(=O)c2cc3c(-c4ccc(Cl)cc4)nn(C)c3s2)CC1", "GFP signal change (wild-type ribosome)": "0.925% (inactive)", "OD600 change": 11.2, "RFP signal change": 2.25},
      {"smiles": "Cc1noc(C)c1S(=O)(=O)Nc1ccc2c(c1)C(=O)N([C@@H](C)CO)C[C@@H](C)[C@H](CN(C)C(=O)NC(C)C)OCCCC[C@@H](C)O2", "GFP signal change (wild-type ribosome)": "4.36% (inactive)", "OD600 change": 7.55, "RFP signal change": -2.26},
      {"smiles": "COc1ccccc1C#Cc1ccc2c(c1)O[C@@H](CN(C)Cc1cncnc1)[C@H](C)CN([C@@H](C)CO)S2(=O)=O", "GFP signal change (wild-type ribosome)": "-12.1% (inactive)", "OD600 change": -13.6, "RFP signal change": 10},
      {"smiles": "Cc1ccccc1CN1C(=O)CSCC1(C)C(=O)Nc1c(C)cccc1C", "note": "(stereo unspecified)", "GFP signal change (wild-type ribosome)": "-3.76% (inactive)", "OD600 change": 8.15, "RFP signal change": 2.11},
      {"smiles": "CO[C@@H]1CN(C)C(=O)c2cc(NS(=O)(=O)c3ccccc3)ccc2OC[C@@H](C)N(C(=O)NC(C)C)C[C@@H]1C", "GFP signal change (wild-type ribosome)": "1.8% (inactive)", "OD600 change": -5.96, "RFP signal change": -2.55},
      {"smiles": "O=C(COC(=O)CCCSc1nc2ccccc2[nH]1)Nc1ccc(Oc2ccccc2)cc1", "GFP signal change (wild-type ribosome)": "-34.8% (inactive)", "OD600 change": -55, "RFP signal change": 0.945},
      {"smiles": "O=C(C1CCCCC1)N1CC(=O)N2[C@H](CO)[C@H](c3ccc(-c4ccccc4F)cc3)[C@H]2C1", "GFP signal change (wild-type ribosome)": "-9.7% (inactive)", "OD600 change": -39.9, "RFP signal change": 0.225},
      {"smiles": "COc1ccccc1OCCNc1cc(N2CCOCC2)ccc1[N+](=O)[O-]", "GFP signal change (wild-type ribosome)": "-27.3% (active)", "OD600 change": -18.1, "RFP signal change": -0.933}
    ]}
  ]
}
